Enrichment ratio data for 153 variants are collected here from a collection of fitness landscapes (doi:10.1126/science.1257360).

B1: PhoQ; a variant is named by its letters at X, in order, P23837 (parent)
chain: MKKLLRLFFPLSLRVRFLLATAAVVLVLSLAYGMVALIGYSVSFDKTTFRLLRGESNLFYTLAKWENNKLHVELPENIDKQSPTMTLIYDENGQLLWAQRDVPWLMKMIQPDWLKSNGFHEIEADVNDTSLLLSGDHSIQQQLQEVREDDDDAEMTHSVAVNVYPATSRMPKLTIVVVDTIPVELKSSYMVWSWFIYVLSANLLLVIPLLWVAAWWSLRPIEALAKEVRELEEHNRELLNPATTRELTSLVRNLNRLLKSERERYDKYRTTLTDLTHSLKTPLXXLQXXLRSLRSEKMSVSDAEPVMLEQISRISQQIGYYLHRASMRGGTLLSRELHPVAPLLDNLTSALNKVYQRKGVNISLDISPEISFVGEQNDFVEVMGNVLDNACKYCLEFVEISARQTDEHLYIVVEDDGPGIPLSKREVIFDRGQRVDTLRPGQGVGLAVAREITEQYEGKIVAGESMLGGARMEVIFGRQHSAPKDE

The full ranking holds about 140,000 sequences; the median of “enrichment ratio after two sorts for PhoP signalling” is about 0, and the highest 2% start at about 11. The list comes from a sample in which the highest values are over-represented; it also holds similar and randomly drawn sequences.

In the assay the parent is B1. Description: enrichment ratio after two sorts for PhoP signalling (ratio (wild type AVST 3.29)); higher = more functional. The note with it: with PhoP (E. coli).
On to LYDV, for which the enrichment ratio was not above 0.25.
As for WERP, the figure is not above 0.25.
Consider FGLD, for which the enrichment ratio was not above 0.25.
As for WHSD, the figure is not above 0.25; as for PARG, not above 0.25.
As for SKNV, the enrichment ratio is not above 0.25.
In the case of KDFC, the enrichment ratio was not above 0.25.
With ATMV, the enrichment ratio is 9.43.
In the case of ATVG, the enrichment ratio was determined as 6.86.
Then AICG, with 8.42; and TTTG, with 7.1.
Then ATIV, with 8.37; and ATTG, with 12; and ITCG, with not above 0.25.
ATCG: the enrichment ratio amounted to 16.1.
As for YTTG, the enrichment ratio is not above 0.25.
Take ATMG: the enrichment ratio amounted to 16.2.
As to ATCV, the enrichment ratio came out at 15.4.
In the case of ATPI, the enrichment ratio was 8.1.
Turning to HMVR, the enrichment ratio was not above 0.25.
As for PPPT, the figure is not above 0.25; as for HYAC, not above 0.25.
As for MRCY, the figure is not above 0.25; as for ALEK, not above 0.25.
As to QMAV, the enrichment ratio is not above 0.25.
For the variant HMTD, the enrichment ratio is not above 0.25.
Then LMTS, with 0.708; and YCYV, with not above 0.25; and SCYS, with 0.535.
For the variant QMGG, the enrichment ratio was not above 0.25.
As for LLQC, the enrichment ratio was not above 0.25.
For the variant ATNL, the enrichment ratio turned out to be 5.25.
With ATMD, the enrichment ratio was found to be 27.9.
For ATMW, the enrichment ratio is 26.9.
As for ATPW, the figure is not above 0.25; as for ATHW, not above 0.25.
On to ATCI, for which the enrichment ratio amounted to 12.5.
With ATYD, the enrichment ratio is not above 0.25.
Turning to ATCA, the enrichment ratio amounted to 5.9.
As for ATPL, the figure is 5.31; as for ATCL, 18.6.
In the case of ATGD, the enrichment ratio is not above 0.25.
For the variant ATCK, the enrichment ratio stood at 3.27.
In the case of WGSP, the enrichment ratio is not above 0.25.
Regarding HYYD, the enrichment ratio was not above 0.25.
Regarding WSIS, the enrichment ratio is not above 0.25.
Consider ITGG, for which the enrichment ratio is not above 0.25.
As for MSAK, the enrichment ratio is not above 0.25.
For EGWA, the enrichment ratio is not above 0.25.
As for DSML, the figure is not above 0.25; as for IFTF, not above 0.25.
For the variant PWYL, the enrichment ratio is not above 0.25.
In the case of ADCW, the enrichment ratio was not above 0.25.
Take YTCW: the enrichment ratio is not above 0.25.
As for ATCW, the figure is 11.3; as for HMKN, not above 0.25; as for NKTY, not above 0.25.
In the case of AIAY, the enrichment ratio is 6.61.
Take NQAY: the enrichment ratio is not above 0.25.
Consider AQYI, for which the enrichment ratio was not above 0.25.
Regarding AQAY, the enrichment ratio came to 15.2.
Then AKAY, with 13.6; and AHAY, with 1.08.
For the variant ANAY, the enrichment ratio was 36.4.
ANNY: the enrichment ratio was 6.43.
Regarding ANYI, the enrichment ratio was not above 0.25.
As for CPSL, the figure is not above 0.25.
Turning to QEVG, the enrichment ratio is not above 0.25.
On to FDGF, for which the enrichment ratio is not above 0.25.
As to HSWS, the enrichment ratio was not above 0.25.
With NKSN, the enrichment ratio is not above 0.25.
Take WFED: the enrichment ratio is not above 0.25.
As to WRFE, the enrichment ratio is not above 0.25.
Turning to IQAV, the enrichment ratio is not above 0.25.
Turning to NVMV, the enrichment ratio was not above 0.25.
Take KLCH: the enrichment ratio is not above 0.25.
Then CTCH, with not above 0.25; and SHMH, with 3; and ITCH, with not above 0.25.
For the variant WLCH, the enrichment ratio was not above 0.25.
Consider SHCH, for which the enrichment ratio amounted to 16.
With TTCH, the enrichment ratio turned out to be 15.
On to STCH, for which the enrichment ratio came to 12.6.
GTCH: the enrichment ratio is 4.08.
Then THCH, with 5.09; and SLCH, with 11.6.
Take YTCH: the enrichment ratio was 0.285.
Turning to DCLL, the enrichment ratio was not above 0.25.
As for YWMV, the enrichment ratio was not above 0.25.
On to YISQ, for which the enrichment ratio is 0.456.
On to YEYI, for which the enrichment ratio is not above 0.25.
For the variant RIQD, the enrichment ratio is not above 0.25.
Regarding APKL, the enrichment ratio was not above 0.25.
As for KTLD, the enrichment ratio is not above 0.25.
Regarding QTQN, the enrichment ratio was not above 0.25.
Consider LCCT, for which the enrichment ratio was not above 0.25.
With EDCL, the enrichment ratio is not above 0.25.
Consider KEMG, for which the enrichment ratio is not above 0.25.
Regarding SGQL, the enrichment ratio came out at 12.
In the case of SIQL, the enrichment ratio was found to be 13.1.
YTQL: the enrichment ratio is not above 0.25.
For QEQL, the enrichment ratio is not above 0.25.
Then STQL, with 17.1; and NIQL, with not above 0.25; and KYQL, with not above 0.25.
For SMQL, the enrichment ratio is 12.1.
Consider SAQL, for which the enrichment ratio is 9.87.
SLQL: the enrichment ratio came to 5.85.
Regarding SQQL, the enrichment ratio worked out at 2.28.
On to QLRC, for which the enrichment ratio was not above 0.25.
As for KRKR, the enrichment ratio is not above 0.25.
For YDDH, the enrichment ratio was not above 0.25.
On to EAQW, for which the enrichment ratio is not above 0.25.
As for TNTK, the enrichment ratio was not above 0.25.
Then TNTI, with 15.8.
As to TNTA, the enrichment ratio was 10.1.
TNTC: the enrichment ratio worked out at 11.6.
Turning to TNNK, the enrichment ratio was not above 0.25.
As to TNTH, the enrichment ratio came out at 1.01.
Consider TNTS, for which the enrichment ratio worked out at 13.4.
Then TNTD, with not above 0.25; and TNIC, with not above 0.25.
WEHT: the enrichment ratio was not above 0.25.
As for FCPF, the figure is not above 0.25; as for IDMQ, not above 0.25; as for VSQK, not above 0.25.
AKCQ: the enrichment ratio turned out to be 19.1.
Regarding HKCQ, the enrichment ratio is not above 0.25.
Then AWCQ, with not above 0.25; and TKCQ, with 11.7; and MKCQ, with not above 0.25.
For AICQ, the enrichment ratio worked out at 3.77.
On to PWVC, for which the enrichment ratio is not above 0.25.
Then AKCV, with 3.07.
In the case of MMCL, the enrichment ratio was 4.1.
As for TKCE, the figure is 7.83; as for TKCV, 30.6.
Take TKCI: the enrichment ratio came to 10.8.
As for KKCV, the figure is not above 0.25; as for KKCL, 1.66.
Take TKCL: the enrichment ratio is 14.6.
In the case of MKCL, the enrichment ratio is 16.5.
Regarding TKCS, the enrichment ratio amounted to 13.2.
With HKCL, the enrichment ratio was 3.32.
With GGMT, the enrichment ratio is not above 0.25.
Then SKMP, with not above 0.25; and GFDT, with not above 0.25; and WRTW, with not above 0.25.
For DDAA, the enrichment ratio is not above 0.25.
As for ARFW, the enrichment ratio is not above 0.25.
On to AEAC, for which the enrichment ratio stood at 43.5.
Regarding KKAC, the enrichment ratio was not above 0.25.
Take SIAC: the enrichment ratio came out at 13.
